Data taken from ChEMBL document CHEMBL2218924, “A broad activity screen in support of a chemogenomic map for kinase signalling research and drug discovery” (Biochem J, 2013).

molecular target: CDK9/cyclin T1 (Homo sapiens) (UniProt O60563+P50750); details: at 1 µM

SMILES | residual activity [%]
CCCC(=O)Oc1ccc2[nH]c(C(=O)c3cc4ccccc4[nH]3)cc2c1 | 108
Cn1sc(=O)n(Cc2ccccc2)c1=O | 93
O=C1NC(=O)C(c2cn(CCCn3ccnc3)c3ccccc23)=C1Nc1ccccc1 | 14
Nc1n[nH]c2nc3ccccc3nc12 | 59
COc1cc2nccc(Oc3ccc(NC(=S)NC(=O)c4ccccc4C)cc3)c2cc1OC | 92
NCCNc1ncc(C(N)=O)c(Nc2cccc(C(F)(F)F)c2)n1 | 73
CC(C)(C)n1nc(Cc2cccc3ccccc23)c2c(N)ncnc21 | 101
O=S(=O)(NCCNC/C=C/c1ccc(Br)cc1)c1cccc2cnccc12 | 72
Nc1ncnc2c1cnn2-c1ccccc1 | 102
O=c1cc(N2CCOCC2)oc2c1ccc1ccccc12 | 95
O=C(O)/C=C/c1cc(Br)c(Br)c(Br)c1Br | 69
O=C1NC(=O)c2c1c1c3ccccc3[nH]c1n1cncc21 | 70
O=C(Nc1nc2ccccc2n1CCN1CCOCC1)c1cccc([N+](=O)[O-])c1 | 41
COc1ccc2c(c1)c(C1=C(c3c[nH]c4ccccc34)C(=O)NC1=O)cn2CCCN(C)C | 29
O=C(c1ccccc1)c1ccc(N2CCOCC2)cc1O | 89
Nc1nc(Nc2ccc(S(N)(=O)=O)cc2)nn1C(=O)c1c(F)cccc1F | 0
NC(=O)Nc1sc(-c2ccc(F)cc2)cc1C(N)=O | 89
O=C(c1cc2cc(O)ccc2[nH]1)c1cc2cc(O)ccc2[nH]1 | 26
CCCCc1c(-c2ccc(O)cc2)[nH]c2nccnc12 | 7
N#C/C(=C1/Nc2ccccc2S1)c1ccnc(NCCc2cccnc2)n1 | 8
COc1cc2c(cc1OC)-c1n[nH]c(Nc3cccc(F)c3)c1C2 | 99
Cc1cc(C)c(/C=C2\C(=O)Nc3ccccc32)[nH]1 | 100
CN(C)S(=O)(=O)c1ccc2c(c1)/C(=C/c1cc3c([nH]1)CCCC3)C(=O)N2 | 92
CCN(CC)CCNC(=O)c1c(C)[nH]c(/C=C2\C(=O)Nc3ccc(Cl)cc32)c1C | 48
Nc1ncnc2c1c(-c1ccc(Oc3ccccc3)cc1)cn2C1CCCC1 | 99
CC(C)c1nn(-c2c(Cl)cccc2Cl)c2nc(Cc3ccc(OCCO)cc3)[nH]c(=O)c12 | 2
O=c1cc(N2CCNCC2)oc2c(-c3ccccc3)cccc12 | 79
O=C1C(Cl)=C(N2C(=O)CCC2=O)C(=O)c2ccccc21 | 86
O=C1Nc2ccc(Cl)cc2/C1=C/c1cc(Cl)c(O)c(Cl)c1 | 90
O=C1Cc2c([nH]c3ccc([N+](=O)[O-])cc23)-c2ccccc2N1 | 1
